CYP2C9 activ: activators of human CYP2C9; hit rate 1.4% among 96,000; P11712; recombinant CYP2C9, luciferin-H conversion, luminescence; active compounds read high; factor 1 = untreated enzyme, 0 = blocked; activation factor at 5 µM;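 active = activation factor of 2 or more for CYP2C9 at a 5 µM dose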
PostGolgi ctrl: growth of the yeast control strain, post-Golgi counter-screen; inhibition, % at 10 µM; efflux-deficient yeast background strain, growth absorbance A615, 16 h; hit rate 5% among 98,000
CYP2C19 activ: cytochrome P450 2C19 (human) activation; AID 1025; P33261; activation factor at 5 µM; recombinant CYP2C19, luciferin-H EGE luminescence; active compounds read high; 0 = fully inhibited enzyme, 1 = untreated enzyme; 96,000 tested, under 10 active;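 active = activation factor of at least 2 at 5 µM in the primary screen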
Target sequence (P33261 whole entry, looked up): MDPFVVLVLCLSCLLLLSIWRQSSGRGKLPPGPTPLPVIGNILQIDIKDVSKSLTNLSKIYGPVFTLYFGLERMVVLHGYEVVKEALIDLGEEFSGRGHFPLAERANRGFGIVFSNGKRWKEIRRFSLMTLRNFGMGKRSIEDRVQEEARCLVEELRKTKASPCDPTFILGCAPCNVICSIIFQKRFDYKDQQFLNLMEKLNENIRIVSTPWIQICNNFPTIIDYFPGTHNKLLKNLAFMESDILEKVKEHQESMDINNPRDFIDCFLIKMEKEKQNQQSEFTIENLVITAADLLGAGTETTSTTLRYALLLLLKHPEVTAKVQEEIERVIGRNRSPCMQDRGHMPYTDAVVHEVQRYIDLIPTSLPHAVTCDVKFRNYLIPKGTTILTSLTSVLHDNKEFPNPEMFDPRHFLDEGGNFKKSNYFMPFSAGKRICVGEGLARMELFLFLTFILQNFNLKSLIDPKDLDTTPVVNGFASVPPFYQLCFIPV
CYP2C19 inh: blocks human cytochrome P450 2C19. CYP2C19 Supersomes, luciferin-H EGE luminescence, 30 min. inhibition, % at 5 µM. P33261. AID 778. hit rate 21% among 96,000;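 active = CYP2C19 inhibition above a set limit at 5 µM in the primary screen, cut at about 50% in these data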
CYP2C9 inh: blocks human cytochrome P450 2C9 | CYP2C9 Supersomes, luciferin-H conversion, luminescence | inhibition, % at 5 µM | hit rate 20% among 96,000;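 active = blocking of liver enzyme CYP2C9 beyond about 50% at 5 µM, limit read from the data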
PostGolgi yeast: growth inhibition of a yeast mutant, post-Golgi transport screen; hit rate 0.9% among 98,000; inhibition, % at 10 µM; post-Golgi transport phenotypic cell assay; AID 739;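 also: yeast cells grown in 1536-well plates; yeast grown about 18 h at 30C before absorbance read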
Large screens that a line does not name were inactive. Only a sample is shown. Rule as the data show it, unless noted: active = inhibition above about 30%; inactive = the rest.

CC(=O)C1=C(C)NC(=O)NC1c1ccccc1 (stereo not given)	none
CCOc1ccccc1N(CC(=O)Nc1ccc2c(c1)OCO2)S(C)(=O)=O	none
Cc1ccc(C)c(S(=O)(=O)Nc2ccc(S(=O)(=O)Nc3onc(C)c3C)cc2)c1	CYP2C9 inh 71
Nc1c(-c2ccccc2)cnn1-c1ccc(C(=O)O)cc1	none
O=C(Nc1ccc(F)cc1)c1ccccc1CC[N+](=O)[O-]	none
Cc1ccc(NS(=O)(=O)c2ccc(NC(=O)C3CCCO3)cc2)cc1 (stereo not given)	CYP2C19 inh 91, CYP2C9 inh 85
COc1ccccc1NC(=O)CN1CCCCC1	none
CCOC(=O)c1cc2sccc2n1CC(=O)N1CCc2ccccc21	none
O=C(NCc1ccc(Cl)cc1)C1C2C=CC3(CN(Cc4cccnc4)C(=O)C13)O2 (stereo not given)	CYP2C9 inh 53

Bioassay records as filed in PubChem.
